# Assay results from PubChem BioAssay.
# Activity calls are given as the source filed them.
# Experiments:
# [1] = target: Albumin (Bos taurus) (UniProt P02769); experiment: compounds binding labelled BSA control protein – biochemical, small-molecule microarray, Alexa647 label, 635/667 nm fluorescence, artefact control for SMM control protein annotation, profiling panel (AID 1118); conditions: BSA-A647 binding, fluorescence 635 nm, higher = more signal;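 note: score merges 667 nm emission intensity and signal-to-noise per printed compound spot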
# [2] = probe aXIP binding to arrayed compounds – biochemical, NeuroSMM set, 635/667 nm fluorescence, primary screen (AID 1119); conditions: small-molecule microarray, higher = more signal, called active from +8 up or from −8 down;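 note: probe is the protein aXip251-270 applied at 1 µg/mL to compound-printed slides; binding of probe to printed compounds measured as 667 nm fluorescence plus signal to noise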
# [3] = probe aNOTCH3 binding on compound microarray – biochemical, small-molecule microarray, 635/667 nm fluorescence, primary screen (AID 1120); conditions: higher = more signal;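 note: probe is a biotin-tagged antibody raised against NOTCH3 rather than NOTCH3 protein; score merges spot fluorescence near 667 nm with spot signal to noise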
# [4] = probe aNOTCH2 binding on compound microarray – biochemical, small-molecule microarray, 635/667 nm fluorescence, primary screen (AID 1121); conditions: higher = more signal;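 note: score merges feature fluorescence read at 667 nm with its signal to noise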
# [5] = target: Carbonic anhydrase 2 (Homo sapiens) (UniProt P00918); experiment: compounds binding carbonic anhydrase 2 – biochemical, small-molecule microarray, Alexa647-labelled CAII, profiling panel (AID 1122); conditions: CAII-A647 binding fluorescence, higher = more signal
# [6] = COS7 lysate on small-molecule microarray, probe aHis, 635 nm (AID 1123); conditions: COS7 cell lysate, fluorescence, higher = more signal;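 note: z-score combines 667nm fluorescence intensity with signal-to-noise per printed compound spot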
# [7] = probe aLAP1 signal on lysate-treated microarray – cell lysate, small-molecule microarray, COS7 lysate, primary screen (AID 1124); conditions: probe aLAP1, fluorescence, higher = more signal;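 note: lysate comes from COS7 cells expressing LAP1 and is applied at 0.3 µg/mL; score merges spot fluorescence near 667 nm with signal-to-noise over triplicate slides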
# [8] = tested on: Sam68 (KHDRBS1); experiment: compounds binding KHDRBS1 protein – biochemical, small-molecule microarray, 635 nm fluorescence, primary screen (AID 1125); conditions: higher = more signal;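 note: score merges 667 nm channel intensity with signal to noise over triplicate slides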
# [9] = tested on: Chordin-like protein 2 (CHRDL2); experiment: compounds binding chordin-like 2 – biochemical, small-molecule microarray, 635 nm fluorescence, primary screen (AID 1126); conditions: fluorescence 635 nm, higher = more signal;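 note: printed compound slides probed with Chrdl2 protein at 4 µg/mL for 1 h at 4 C; score merges 667 nm emission intensity with signal to noise over three replicate slides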
# [10] = target: Concanavalin-A (Canavalia ensiformis) (UniProt P02866); experiment: compounds binding concanavalin A lectin – biochemical, small-molecule microarray, Alexa647 label, 635 nm, artefact control for SMM control protein annotation, primary screen (AID 1127); conditions: ConA-A647 binding fluorescence, higher = more signal;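 note: z combines 667 nm emission intensity with signal-to-noise across three replicate slides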
# Concanavalin-A (Canavalia ensiformis), sequence (P02866 whole entry, looked up): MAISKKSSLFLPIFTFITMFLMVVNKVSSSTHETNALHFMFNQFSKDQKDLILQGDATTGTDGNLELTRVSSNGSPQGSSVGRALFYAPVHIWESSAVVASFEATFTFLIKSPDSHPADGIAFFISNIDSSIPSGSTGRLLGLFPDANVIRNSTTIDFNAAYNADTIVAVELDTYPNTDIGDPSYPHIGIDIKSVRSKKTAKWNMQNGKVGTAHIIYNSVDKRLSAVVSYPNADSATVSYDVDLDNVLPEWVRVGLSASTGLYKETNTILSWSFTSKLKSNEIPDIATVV
# Albumin (Bos taurus), sequence (P02769 whole entry, looked up): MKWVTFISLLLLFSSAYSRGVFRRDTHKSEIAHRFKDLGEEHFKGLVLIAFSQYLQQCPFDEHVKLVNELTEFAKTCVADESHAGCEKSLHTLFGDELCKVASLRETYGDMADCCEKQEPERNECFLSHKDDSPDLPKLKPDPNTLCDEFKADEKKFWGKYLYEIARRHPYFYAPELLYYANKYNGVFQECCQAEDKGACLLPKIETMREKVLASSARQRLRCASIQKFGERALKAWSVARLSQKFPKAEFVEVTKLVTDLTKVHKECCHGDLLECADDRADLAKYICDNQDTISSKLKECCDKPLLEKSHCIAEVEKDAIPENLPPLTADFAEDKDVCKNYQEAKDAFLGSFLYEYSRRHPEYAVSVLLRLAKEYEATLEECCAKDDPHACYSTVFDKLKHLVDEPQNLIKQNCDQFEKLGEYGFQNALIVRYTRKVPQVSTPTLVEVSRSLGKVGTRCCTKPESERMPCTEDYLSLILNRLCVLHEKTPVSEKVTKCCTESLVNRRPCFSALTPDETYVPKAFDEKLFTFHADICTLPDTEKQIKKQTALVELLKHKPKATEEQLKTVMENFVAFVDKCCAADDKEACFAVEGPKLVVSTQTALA
SMILES,composite z-score [1],composite Z-score [2],composite z-score [3],composite z-score [4],composite z-score [5],composite z-score [6],composite z-score [7],composite z-score [8],composite z-score [9],composite z-score [10]
COCCOC(=O)N1C(=O)[C@@]2(c3cc(C#Cc4ccc(OC)cc4)ccc31)[C@H](C(N)=O)[C@H]1C(=O)O[C@H](c3ccccc3)[C@H](c3ccccc3)N1[C@@H]2c1ccc(O)cc1,-1.62,0.0064 (inactive),0.319,-0.0125,0.0424,-0.304,0.0413,-0.986,-1.71,-1.67
C=CCC(OC(C)=O)[C@@H]1[C@@H](N(Cc2cc3ccccc3o2)C(=O)c2cccc3ccccc23)c2cc(OCCCO)ccc2N1C(=O)Cc1ccc2ccccc2c1 (stereo not given in full),0.398,0.182 (inactive),0.0496,-0.0928,0.0704,0.256,0.0592,-0.301,0.16,0.106
COc1ccc([Si](C)(C)[C@H]2[C@H](CC(=O)N3Cc4ccccc4C[C@H]3CO)O[C@@]3(C(=O)N(Cc4cccc(I)c4)c4ccccc43)[C@@H]2C)cc1,-0.481,0.58 (inactive),-0.0947,-0.125,0.784,-0.0845,-0.361,0.418,1.54,0.891
COc1ccc([Si](C)(C)[C@H]2[C@H](CCO)O[C@@]3(C(=O)N(Cc4cccc(N5C(=O)c6cccc7cccc5c67)c4)c4ccccc43)[C@@H]2C)cc1,0.577,0.326 (inactive),-0.122,-0.148,0.23,0.856,1.42,1.13,-0.27,0.863
COc1ccc(C#Cc2ccc3c(c2)[C@]2(C(=O)N3)[C@H](C(=O)N3CCN(c4ncccn4)CC3)[C@H]3C(=O)O[C@H](c4ccccc4)[C@H](c4ccccc4)N3[C@@H]2c2ccc(O)cc2)cc1,0.413,0.345 (inactive),-0.184,0.0086,0.327,1.19,0.76,1.3,0.7,1.05
CO[C@H]1O[C@H](CO)[C@@H](OC(=O)Nc2ccc(C(F)(F)F)cc2)[C@H](OC(=O)Nc2ccccc2)[C@@H]1OC(=O)Nc1ccccc1,0.533,0.291 (inactive),0.217,0.0405,0.527,2.31,-0.0098,1.29,-0.28,1.16
COc1ccc(CCNC(=O)[C@@]2(C)c3ccccc3C(=O)N(Cc3ccccc3)[C@H]2c2ccc(CO)cc2)cc1,0.365,0.247 (inactive),0.178,-0.116,0.446,1.51,0.941,1.16,0.594,1.14
C=CC[C@@]1(C(=O)NCc2ccccc2)N=C(c2ccc(OCCCO)cc2)O[C@@H]1c1ccccc1CN=[N+]=[N-],0.889,1.01 (inactive),0.525,0.117,0.721,2.95,0.88,1.26,-0.58,1.03
COc1ccc(C(O)C2C=CC3C(=O)N(c4ccccc4)C(=O)C3N2Nc2ccccc2)c2ccccc12 (stereo not given),0.705,0.0542 (inactive),0.19,-0.0528,0.522,1.97,0.0206,-0.309,-0.841,0.69
CCCCCCCCCCC(O)C1C=CC2C(=O)N(c3ccccc3)C(=O)C2N1Nc1ccc([N+](=O)[O-])cc1 (stereo not given),0.804,0.568 (inactive),0.216,-0.0984,0.594,1.63,0.109,1.31,-0.301,1.05
CCCNC(=O)[C@@]1(C)c2ccccc2C(=O)N(Cc2ccc(OC(F)(F)F)cc2)[C@H]1c1ccc(CO)cc1,0.132,2.11 (inactive),-0.0397,-0.0035,0.267,-0.517,0.727,0.565,-0.602,0.949
[N-]=[N+]=NCc1ccccc1[C@H]1OC(c2ccc(OCCCO)cc2)=N[C@@]1(Cc1ccccc1)C(=O)O,0.179,-0.365 (inactive),0.102,-0.106,0.63,1.05,-0.289,1.13,-0.469,1.11
COc1ccc(C#Cc2ccc3c(c2)[C@]2(C(=O)N3)[C@H](C(=O)N3CCc4cc(OC)c(OC)cc4C3)[C@H]3C(=O)O[C@H](c4ccccc4)[C@H](c4ccccc4)N3[C@@H]2c2ccc(OCCO)cc2)cc1,-0.0155,0.289 (inactive),0.0762,-0.0859,0.136,1.19,0.351,1.24,0.523,1.07
CCN(CC)c1ccc(N2CC=CC34O[C@@H]5C=CCCOC(=O)C5[C@H]3C(=O)N(CCCO)[C@@H]4C2=O)cc1 (stereo not given in full),-0.87,-0.0662 (inactive),-0.0387,-0.102,-0.177,-0.291,-0.332,-0.876,-0.218,-2.31
CC(C)C(=C=CC[C@H](O)c1ccccc1OCCO)CCO,-0.415,-0.172 (inactive),-0.0947,-0.045,0.707,0.989,0.342,0.829,-0.332,-0.284
C=CCC(OC(C)=O)[C@@H]1[C@@H](N(Cc2ccc(-c3ccccc3)cc2)C(=O)c2ccc(C)cc2)c2cc(OCCCO)ccc2N1C(=O)c1ccc2ccccc2n1 (stereo not given in full),-0.361,-0.181 (inactive),0.246,-0.0134,0.0144,0.249,-0.446,-0.44,0.0539,-1.78
O=C1OCCC=C[C@H]2OC34C=CCN(c5ccc6ccccc6c5)C(=O)[C@H]3N(CCCCCCO)C(=O)[C@@H]4C12 (stereo not given in full),-0.768,0.938 (inactive),-0.161,-0.14,0.82,0.386,-0.674,0.264,-0.853,-1.01
C[C@H]1C2[C@H](Cc3ccccc3)NC(=O)[C@]23C(=O)N[C@H](Cc2ccccc2)C(=O)N[C@H](Cc2ccccc2)C(=O)NC/C=C/CCC/C=C/C3[C@@H]2O[C@]12C (stereo not given in full),0.63,0.312 (inactive),-0.246,-0.115,0.312,1.25,0.338,0.179,0.8,0.472
O=P(NCC1(CC2(c3ccccc3)CO2)CC1)(c1ccccc1)c1ccccc1 (stereo not given),0.0287,-0.187 (inactive),-0.159,-0.0451,0.692,2.49,0.106,-0.31,-0.821,-0.805
COc1ccc([Si](C)(C)[C@@H]2[C@@H](CCO)O[C@]3(C(=O)N(Cc4ccc(N5C(=O)c6cccc7cccc5c67)cc4)c4ccccc43)[C@H]2C)cc1,0.308,0.77 (inactive),-0.252,-0.119,0.382,0.332,0.232,-0.276,-0.161,-0.259
CCOC(=O)C1=C[C@@H](C(C)(C)C)N(S(=O)(=O)c2ccc(C)cc2)[C@H]1c1ccc(Cl)c(Cl)c1,0.867,-0.179 (inactive),0.163,0.0601,0.497,1.79,1.03,1.3,0.185,1.16
CC(C)NC(=O)[C@@]1(c2ccc([N+](=O)[O-])cc2)CC(=O)N(C(C)C)[C@@H]1c1ccc(CO)cc1,0.697,0.461 (inactive),-0.399,-0.176,0.718,0.859,0.723,0.0001,-1.66,-0.0183
O=C1C2C=CC(C(O)CCc3ccccc3)N(Nc3ccccc3)C2C(=O)N1c1ccccc1 (stereo not given),0.861,-0.107 (inactive),0.185,0.0278,0.65,2.82,0.899,1.3,-0.788,1.2
COCCOC(=O)N1C(=O)[C@@]2(c3cc(C#CCC(C(=O)OC)C(=O)OC)ccc31)[C@H](c1ccc(OCCO)cc1)N1[C@H](c3ccccc3)[C@H](c3ccccc3)OC(=O)[C@H]1[C@@H]2C(=O)NC[C@H](O)c1ccccc1,0.599,-0.33 (inactive),0.272,-0.132,0.563,2.42,0.41,1.32,0.45,1.01
C=C(C(=O)CC[C@@H](OC(=O)c1cccnc1)c1ccc(CO)o1)C(C)C,0.0207,0.278 (inactive),0.101,-0.0698,0.614,0.583,0.697,1.24,0.584,0.383
COC(=O)c1c(CC[C@@H](CO)NC(=O)Nc2ncn[nH]2)oc(C(=O)Cc2ccccc2)c1C(=O)OC,-0.145,1 (inactive),0.158,-0.12,0.768,3.22,0.705,0.885,1.08,1.16
COCCOC(=O)N1C(=O)[C@@]2(c3cc(C#CC4=CCCCC4)ccc31)[C@H](c1ccc(OCCO)cc1)N1[C@H](c3ccccc3)[C@H](c3ccccc3)OC(=O)[C@H]1[C@@H]2C(=O)Nc1nc2ccccc2s1,0.539,0.657 (inactive),0.151,-0.0483,0.154,0.999,0.664,1.31,1.29,1.09
